Laboratory results taken from PubChem BioAssay (EPA / NIEHS).
Inconclusive results are not listed. The source made the active and inactive calls. Rule for the calls, unless noted: active = hit-call score of the fitted dose curve at least 0.9, where 1 is the maximum; inactive = score below 0.9.

Assays:
[1] = biological target: Hepatocyte nuclear factor 3-beta (Homo sapiens) (UniProt Q9Y261); assay: ATG_FoxA2_CIS: Attagene CIS-FACTORIAL HepG2 Assay for human Forkhead box A2 (FOXA2) (AID 2282942); conditions: HepG2 cis-reporter transcription factor activity, 24 h; actives raise or lower the signal
Procedure, shortened: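 Endogenous transcription factor activity was read in HepG2 cells carrying transiently transfected cis-promoter reporter units. After 24 h dosing, reporter mRNA was quantified by RT-PCR and capillary electrophoresis, and values fitted bidirectionally versus DMSO.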

[2] = biological target: Heat shock factor protein 1 (Homo sapiens) (UniProt Q00613); assay: ATG_HSE_CIS: Attagene CIS-FACTORIAL HepG2 Assay for human Heat Shock Transcription Factor 1 (HSE) (AID 2282953); conditions: HepG2 HSE cis-reporter, Attagene RNA transcription; actives raise or lower the signal
Procedure, shortened: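 Using HepG2 with transfected cis-driven reporter constructs, compound effects on endogenous factor activity are scored as reporter mRNA change at 24 h. Detection: RT-PCR, HpaI digestion, capillary electrophoresis; bidirectional fitting to DMSO.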

[3] = ATG_RORE_CIS: Attagene CIS-FACTORIAL HepG2 Assay for human RAR-related Orphan Receptor Element (RORE) (AID 2282959); conditions: HepG2 Attagene cis-factorial RORE reporter, mRNA; actives raise or lower the signal
Procedure, shortened: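 Cells were HepG2 carrying transfected cis-regulated reporter constructs, dosed for 24 hours. Total RNA was reverse-transcribed and reporter cDNA amplified, fluorescently labeled and sized by capillary electrophoresis. Activity was fitted bidirectionally relative to DMSO.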

[4] = ATG_Sox_CIS: Attagene CIS-FACTORIAL HepG2 Assay for human SRY-box transcription factor (SOX) (AID 2282960); conditions: HepG2 Attagene cis-factorial SOX reporter, mRNA; actives raise or lower the signal
Procedure, shortened: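 Transient MRTU transfection of HepG2; 24 h compound incubation; TriZol RNA, oligo(dT) RT, PCR, 6-FAM primer extension, HpaI cut, CE. Bidirectional fit, DMSO = baseline.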

[5] = biological target: Transcription factor Sp1 (Homo sapiens) (UniProt P08047); assay: ATG_Sp1_CIS: Attagene CIS-FACTORIAL HepG2 Assay for human Specificity Protein 1 (Sp1) (AID 2282961); conditions: HepG2 Sp1 cis-reporter transcription, actives raise or lower the signal
Procedure, shortened: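 Endogenous Sp1 activity was gauged in human liver HepG2 cells bearing transfected reporter units under a cis-regulating promoter. After 24 h dosing, reporter mRNA was quantified by RT-PCR with capillary electrophoresis, and activity fitted bidirectionally versus DMSO.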

[6] = ATG_SREBP_CIS: Attagene CIS-FACTORIAL HepG2 Assay for human Sterol Regulatory Element Binding (SREBP) (AID 2282962); conditions: HepG2 Attagene cis-factorial SREBP reporter, mRNA; actives raise or lower the signal
Procedure, shortened: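 HepG2 cells transiently transfected with multiplexed cis-promoter reporter units sensing endogenous transcription factors; reporter mRNA measured 24 h after dosing by RT-PCR, 6-FAM labeling, HpaI digestion and capillary electrophoresis. Bidirectional fit versus DMSO.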

[7] = biological target: Signal transducer and activator of transcription 3 (Homo sapiens) (UniProt P40763); assay: ATG_STAT3_CIS: Attagene CIS-FACTORIAL HepG2 Assay for human Signal Transducer and Activator of Transcription 3 (STAT3) (AID 2282963); conditions: HepG2, Attagene cis-factorial STAT3 reporter transcription; actives raise or lower the signal
Procedure, shortened: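 HepG2 cells transiently transfected with multiple cis-element-driven reporter units report endogenous transcription factor activity. After 24 h compound exposure, reporter mRNA is measured by RT-PCR, 6-FAM labelling, HpaI digestion and capillary electrophoresis. Fitted bidirectionally versus DMSO.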

[8] = ATG_TA_CIS: Attagene CIS-FACTORIAL HepG2 Assay for human TA Basal Promoter (AID 2282964); conditions: HepG2 Attagene CIS-factorial TA basal promoter reporter; actives raise or lower the signal
Procedure, shortened: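 Transient MRTU transfection of HepG2 preceded 24 h compound exposure. Reporter mRNA levels were then read by RT-PCR with capillary electrophoresis, and this background-control endpoint was fitted bidirectionally to DMSO.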

[9] = ATG_TCF_b_cat_CIS: Attagene CIS-FACTORIAL HepG2 Assay for human T-Cell-Factor with beta-catenin (TCF/b-cat) (AID 2282965); conditions: HepG2 TCF/beta-catenin cis-reporter transcription, actives raise or lower the signal
Procedure, shortened: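 HepG2 cells transiently transfected with cis-promoter-driven multiplexed reporter units; reporter mRNA measured 24 h after dosing by RT-PCR, FAM labelling, HpaI digestion and capillary electrophoresis. Bidirectional fitting relative to DMSO baseline.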

[10] = ATG_TAL_CIS: Attagene CIS-FACTORIAL HepG2 Assay for human TAL Basal Promoter (AID 2282966); conditions: HepG2 Attagene cis-factorial TAL promoter reporter; actives raise or lower the signal;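 note: background control endpoint measuring basal TAL promoter reporter mRNA not a specific factor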
Procedure, shortened: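 In this cell-based multiplex, HepG2 liver cells bearing cis-promoter reporter constructs are dosed for 24 hours. Total RNA is reverse-transcribed and amplified, labelled fragments are sized by capillary electrophoresis, and signal changes are fitted bidirectionally versus DMSO.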

[11] = ATG_VDRE_CIS: Attagene CIS-FACTORIAL HepG2 Assay for human Vitamin D Receptor Element (VDRE) (AID 2282968); conditions: HepG2 VDRE cis-reporter transcription, actives raise or lower the signal
Procedure, shortened: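 Transiently transfected HepG2 cells carrying cis-regulated reporter transcription units were exposed for 24 h. Reporter mRNA was measured by RT-PCR with fluorescent labelling and capillary electrophoresis, and fitted in both directions against DMSO.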

[12] = biological target: Transcriptional activator Myb (Homo sapiens) (UniProt P10242); assay: ATG_Myb_CIS: Attagene CIS-FACTORIAL HepG2 Assay for human Myeloblastosis (Myb) Proto-Oncogene Transcription Factor (AID 2282986); conditions: HepG2 Attagene CIS-FACTORIAL Myb reporter transcription; actives raise or lower the signal
Procedure, shortened: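 Steps: transfect HepG2 with cis-regulated reporter units; dose with chemical for 24 h; isolate RNA, reverse-transcribe, PCR-amplify and FAM-label reporter sequences; digest with HpaI; resolve by capillary electrophoresis. Activity fitted in both directions relative to DMSO.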

[13] = biological target: Nuclear respiratory factor 1 (Homo sapiens) (UniProt Q16656); assay: ATG_NRF1_CIS: Attagene CIS-FACTORIAL HepG2 Assay for human Nuclear Respiratory Factor 1 (NRF1) Orphan Gene (AID 2282987); conditions: HepG2 NRF1 cis-element reporter, Attagene multiplex; actives raise or lower the signal
Procedure, shortened: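 Fluorescence intensity of labelled reporter cDNA fragments, resolved by capillary electrophoresis, served as readout for NRF1 cis-element activity. Transiently transfected HepG2 cells were dosed for 24 hours; activity in either direction was fitted against DMSO negative control.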

[14] = ATG_NFI_CIS: Attagene CIS-FACTORIAL HepG2 Assay for human Nuclear Factor I (NFI) (AID 2282989); conditions: HepG2 cis-regulatory reporter, NFI response element transcription; actives raise or lower the signal
Procedure, shortened: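 Reporter transcription driven by endogenous transcription factors in HepG2 cells; 24 h treatment. Quantitation by labelled RT-PCR fragments on capillary electrophoresis, gain- or loss-of-signal relative to DMSO.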

[15] = biological target: Myc proto-oncogene protein (Homo sapiens) (UniProt P01106); assay: ATG_Myc_CIS: Attagene CIS-FACTORIAL HepG2 Assay for human Myelocytomatosis (Myc) Proto-Oncogene Transcription Factor (AID 2282990); conditions: HepG2, Attagene cis-reporter transcription factor activity; actives raise or lower the signal
Procedure, shortened: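 Transiently transfected HepG2 cells bearing cis-promoter reporter units for endogenous transcription factors; 24 h exposure. Reporter mRNA measured by RT-PCR, 6-FAM primer extension, HpaI cut and capillary electrophoresis; bidirectional fit relative to DMSO.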

[16] = ATG_NRF2_ARE_CIS: Attagene CIS-FACTORIAL HepG2 Assay for human Nuclear Factor Erythroid 2 Related Factor 2 (NFR2) response to Antioxidant Response Elements (ARE) (AID 2282992); conditions: HepG2 Attagene ARE/NRF2 reporter, transcription factor activity; actives raise or lower the signal
Procedure, shortened: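 HepG2 cells transiently transfected with multiplexed cis-element reporter constructs, 24 h after chemical dosing; reporter mRNA quantified by RT-PCR, fluorescent primer extension, HpaI digestion and capillary electrophoresis. Bidirectional fit relative to DMSO.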

[17] = ATG_Oct_MLP_CIS: Attagene CIS-FACTORIAL HepG2 Assay for human Octamer-Binding Transcription Factor (Oct) (AID 2282993); conditions: HepG2 Attagene cis-factorial Oct reporter, mRNA; actives raise or lower the signal
Procedure, shortened: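 Transfected HepG2 cells, 24 h treatment. Reporter mRNA quantified by RT-PCR–capillary electrophoresis; bidirectional fitting against DMSO.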

[18] = biological target: Cellular tumor antigen p53 (Homo sapiens) (UniProt P04637); assay: ATG_p53_CIS: Attagene CIS-FACTORIAL HepG2 Assay for human p53 Transcription Factor (AID 2282994); conditions: HepG2 p53 cis-element reporter, Attagene mRNA; actives raise or lower the signal
Procedure, shortened: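 HepG2 cells transiently transfected with cis-regulated multiple reporter transcription units, dosed 24 h. Reporter mRNA measured by RT-PCR, 6-FAM primer extension, HpaI digestion and capillary electrophoresis; bidirectional fit relative to DMSO.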

[19] = biological target: Nuclear receptor subfamily 1 group I member 2 (Homo sapiens) (UniProt O75469); assay: ATG_PXR_TRANS: Attagene TRANS-FACTORIAL HepG2 Assay for human Pregnane X Receptor (PXR) (AID 2283008; active = hit-call score of the fitted dose curve at least 0.9, where 1 is the maximum)
Procedure, shortened: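 HepG2 cells transiently transfected with GAL4-UAS reporter units and PXR-Gal4 chimera, exposed 24 h. Reporter mRNA quantified by RT-PCR, fluorescent labelling, HpaI digestion and capillary electrophoresis; gain of signal vs DMSO.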

[20] = ATG_XTT_Cytotoxicity: Cytotoxicity Assessment in the Attagene TRANS-FACTORIAL HepG2 Assay (AID 2283584; active = hit-call score of the fitted dose curve at least 0.9, where 1 is the maximum)
Procedure, shortened: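 XTT readout of cell number in transfected HepG2 cells, 24 h post-dosing; DMSO serves as negative control and baseline, with activity taken as loss of viability signal.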

Measured: outcome

Sequence of Transcriptional activator Myb (Homo sapiens) (P10242 whole entry, looked up): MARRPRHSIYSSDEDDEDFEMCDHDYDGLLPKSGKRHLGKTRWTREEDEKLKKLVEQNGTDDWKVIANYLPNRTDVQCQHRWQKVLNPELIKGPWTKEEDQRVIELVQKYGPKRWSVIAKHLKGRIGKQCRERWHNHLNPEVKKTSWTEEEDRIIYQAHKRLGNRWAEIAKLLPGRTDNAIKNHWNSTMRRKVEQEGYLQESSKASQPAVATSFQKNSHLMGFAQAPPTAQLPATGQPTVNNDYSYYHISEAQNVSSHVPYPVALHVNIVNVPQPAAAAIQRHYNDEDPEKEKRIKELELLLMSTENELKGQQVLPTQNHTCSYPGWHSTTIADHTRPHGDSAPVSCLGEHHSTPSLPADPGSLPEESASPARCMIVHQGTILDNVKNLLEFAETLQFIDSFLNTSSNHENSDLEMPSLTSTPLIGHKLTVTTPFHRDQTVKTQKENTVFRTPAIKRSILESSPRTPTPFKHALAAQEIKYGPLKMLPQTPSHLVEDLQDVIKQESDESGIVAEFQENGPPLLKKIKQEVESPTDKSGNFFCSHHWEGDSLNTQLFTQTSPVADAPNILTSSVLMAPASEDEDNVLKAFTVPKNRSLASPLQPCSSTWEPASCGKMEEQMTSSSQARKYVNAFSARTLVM
Sequence of Myc proto-oncogene protein (Homo sapiens) (P01106 whole entry, looked up): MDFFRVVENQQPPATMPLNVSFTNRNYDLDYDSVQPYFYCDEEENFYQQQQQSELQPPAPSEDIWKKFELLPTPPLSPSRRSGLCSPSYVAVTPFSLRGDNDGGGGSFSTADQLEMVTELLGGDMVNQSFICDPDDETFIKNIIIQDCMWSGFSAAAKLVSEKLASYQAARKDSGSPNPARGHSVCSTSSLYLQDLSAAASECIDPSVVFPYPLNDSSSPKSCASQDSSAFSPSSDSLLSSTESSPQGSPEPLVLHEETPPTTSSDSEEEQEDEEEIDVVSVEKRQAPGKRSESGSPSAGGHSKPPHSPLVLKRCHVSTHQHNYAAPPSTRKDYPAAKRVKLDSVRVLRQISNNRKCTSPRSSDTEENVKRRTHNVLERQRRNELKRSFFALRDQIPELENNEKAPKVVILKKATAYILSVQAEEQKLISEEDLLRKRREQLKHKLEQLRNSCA
Sequence of Heat shock factor protein 1 (Homo sapiens) (Q00613 whole entry, looked up): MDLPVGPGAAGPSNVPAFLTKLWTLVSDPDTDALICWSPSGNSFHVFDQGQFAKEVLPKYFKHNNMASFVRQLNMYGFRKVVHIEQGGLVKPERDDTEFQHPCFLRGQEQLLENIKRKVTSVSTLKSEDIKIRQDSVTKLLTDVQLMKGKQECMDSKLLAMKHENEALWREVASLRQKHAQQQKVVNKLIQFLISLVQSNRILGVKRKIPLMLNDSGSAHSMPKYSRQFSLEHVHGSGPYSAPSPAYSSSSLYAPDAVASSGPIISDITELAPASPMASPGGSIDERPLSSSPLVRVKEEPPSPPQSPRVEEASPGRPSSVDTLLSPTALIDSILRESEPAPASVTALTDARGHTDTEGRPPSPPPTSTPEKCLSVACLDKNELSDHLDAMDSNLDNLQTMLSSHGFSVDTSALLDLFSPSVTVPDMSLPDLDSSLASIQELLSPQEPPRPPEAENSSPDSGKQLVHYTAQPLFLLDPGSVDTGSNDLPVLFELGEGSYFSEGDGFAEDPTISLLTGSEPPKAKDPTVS
Sequence of Signal transducer and activator of transcription 3 (Homo sapiens) (P40763 whole entry, looked up): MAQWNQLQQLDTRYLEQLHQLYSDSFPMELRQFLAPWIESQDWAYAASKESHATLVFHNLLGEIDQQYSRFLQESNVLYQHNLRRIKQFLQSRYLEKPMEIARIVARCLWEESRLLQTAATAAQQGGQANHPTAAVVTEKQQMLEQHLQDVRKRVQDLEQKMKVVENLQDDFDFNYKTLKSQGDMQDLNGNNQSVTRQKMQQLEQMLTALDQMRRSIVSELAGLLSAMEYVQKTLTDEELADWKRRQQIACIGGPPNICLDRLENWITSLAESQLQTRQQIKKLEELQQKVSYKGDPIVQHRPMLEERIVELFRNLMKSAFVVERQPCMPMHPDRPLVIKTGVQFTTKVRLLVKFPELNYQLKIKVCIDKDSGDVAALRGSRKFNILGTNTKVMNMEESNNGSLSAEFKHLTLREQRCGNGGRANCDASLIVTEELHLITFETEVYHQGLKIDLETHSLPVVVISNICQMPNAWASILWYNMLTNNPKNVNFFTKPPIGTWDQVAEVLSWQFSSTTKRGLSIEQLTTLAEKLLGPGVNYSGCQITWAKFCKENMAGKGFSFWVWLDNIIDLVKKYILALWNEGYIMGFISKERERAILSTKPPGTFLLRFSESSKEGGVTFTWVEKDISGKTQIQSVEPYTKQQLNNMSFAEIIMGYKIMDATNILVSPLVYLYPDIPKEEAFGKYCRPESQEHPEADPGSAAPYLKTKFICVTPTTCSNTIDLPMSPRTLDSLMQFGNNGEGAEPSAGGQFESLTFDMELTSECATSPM
Sequence of Hepatocyte nuclear factor 3-beta (Homo sapiens) (Q9Y261 whole entry, looked up): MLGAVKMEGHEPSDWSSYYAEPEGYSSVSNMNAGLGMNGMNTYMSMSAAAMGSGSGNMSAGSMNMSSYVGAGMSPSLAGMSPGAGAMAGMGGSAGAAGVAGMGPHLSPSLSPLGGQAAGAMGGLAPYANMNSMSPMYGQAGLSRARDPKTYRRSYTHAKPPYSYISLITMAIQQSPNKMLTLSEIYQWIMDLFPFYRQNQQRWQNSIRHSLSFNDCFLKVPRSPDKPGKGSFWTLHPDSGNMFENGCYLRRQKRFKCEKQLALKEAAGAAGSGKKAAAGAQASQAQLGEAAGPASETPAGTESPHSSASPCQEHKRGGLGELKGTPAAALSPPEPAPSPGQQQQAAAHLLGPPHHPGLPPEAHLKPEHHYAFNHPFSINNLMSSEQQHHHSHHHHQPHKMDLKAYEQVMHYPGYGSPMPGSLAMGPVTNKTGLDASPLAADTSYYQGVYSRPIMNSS
Sequence of Nuclear respiratory factor 1 (Homo sapiens) (Q16656 whole entry, looked up, the tested form may be a part): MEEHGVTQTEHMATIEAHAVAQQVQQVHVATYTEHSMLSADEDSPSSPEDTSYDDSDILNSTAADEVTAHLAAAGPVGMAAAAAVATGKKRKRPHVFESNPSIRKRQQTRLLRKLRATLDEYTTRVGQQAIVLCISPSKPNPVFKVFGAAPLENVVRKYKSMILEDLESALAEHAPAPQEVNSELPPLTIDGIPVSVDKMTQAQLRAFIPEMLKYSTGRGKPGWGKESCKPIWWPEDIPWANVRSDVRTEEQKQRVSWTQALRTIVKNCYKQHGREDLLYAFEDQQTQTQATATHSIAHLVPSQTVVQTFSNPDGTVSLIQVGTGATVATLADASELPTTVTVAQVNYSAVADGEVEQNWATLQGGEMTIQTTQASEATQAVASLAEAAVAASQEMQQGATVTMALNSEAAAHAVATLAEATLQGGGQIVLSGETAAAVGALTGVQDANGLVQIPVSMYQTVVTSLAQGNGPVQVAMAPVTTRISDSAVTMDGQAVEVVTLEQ
Sequence of Cellular tumor antigen p53 (Homo sapiens) (P04637 whole entry, looked up): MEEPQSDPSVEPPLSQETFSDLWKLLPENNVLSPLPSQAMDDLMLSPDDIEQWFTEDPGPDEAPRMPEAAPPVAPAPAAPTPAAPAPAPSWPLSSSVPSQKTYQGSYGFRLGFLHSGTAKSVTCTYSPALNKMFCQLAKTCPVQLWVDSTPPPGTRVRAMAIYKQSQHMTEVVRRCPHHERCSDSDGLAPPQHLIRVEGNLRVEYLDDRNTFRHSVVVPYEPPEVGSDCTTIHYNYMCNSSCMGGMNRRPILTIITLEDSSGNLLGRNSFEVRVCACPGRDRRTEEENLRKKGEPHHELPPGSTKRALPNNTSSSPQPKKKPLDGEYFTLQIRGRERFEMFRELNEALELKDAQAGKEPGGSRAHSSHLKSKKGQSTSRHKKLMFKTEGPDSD
Sequence of Transcription factor Sp1 (Homo sapiens) (P08047 whole entry, looked up): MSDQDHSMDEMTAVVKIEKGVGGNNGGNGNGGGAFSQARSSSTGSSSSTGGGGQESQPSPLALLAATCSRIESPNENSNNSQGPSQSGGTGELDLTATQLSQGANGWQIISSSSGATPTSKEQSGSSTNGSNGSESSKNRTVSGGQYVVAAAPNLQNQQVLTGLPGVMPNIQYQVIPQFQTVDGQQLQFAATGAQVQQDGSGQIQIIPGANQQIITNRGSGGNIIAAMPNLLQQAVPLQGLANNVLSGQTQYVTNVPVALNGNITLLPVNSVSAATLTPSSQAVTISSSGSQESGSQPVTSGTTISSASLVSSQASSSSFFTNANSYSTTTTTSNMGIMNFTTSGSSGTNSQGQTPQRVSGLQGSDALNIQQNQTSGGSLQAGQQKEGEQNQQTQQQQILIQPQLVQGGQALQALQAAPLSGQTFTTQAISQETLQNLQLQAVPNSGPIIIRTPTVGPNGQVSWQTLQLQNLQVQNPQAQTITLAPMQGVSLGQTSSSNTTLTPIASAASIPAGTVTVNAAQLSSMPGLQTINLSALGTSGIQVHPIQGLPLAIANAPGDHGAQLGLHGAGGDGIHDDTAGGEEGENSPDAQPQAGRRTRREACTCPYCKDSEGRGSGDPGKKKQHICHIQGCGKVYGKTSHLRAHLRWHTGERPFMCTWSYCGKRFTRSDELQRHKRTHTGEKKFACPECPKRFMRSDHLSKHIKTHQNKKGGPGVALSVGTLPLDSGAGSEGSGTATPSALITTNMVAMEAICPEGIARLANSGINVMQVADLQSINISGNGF
Sequence of Nuclear receptor subfamily 1 group I member 2 (Homo sapiens) (O75469 whole entry, looked up, the tested form may be a part): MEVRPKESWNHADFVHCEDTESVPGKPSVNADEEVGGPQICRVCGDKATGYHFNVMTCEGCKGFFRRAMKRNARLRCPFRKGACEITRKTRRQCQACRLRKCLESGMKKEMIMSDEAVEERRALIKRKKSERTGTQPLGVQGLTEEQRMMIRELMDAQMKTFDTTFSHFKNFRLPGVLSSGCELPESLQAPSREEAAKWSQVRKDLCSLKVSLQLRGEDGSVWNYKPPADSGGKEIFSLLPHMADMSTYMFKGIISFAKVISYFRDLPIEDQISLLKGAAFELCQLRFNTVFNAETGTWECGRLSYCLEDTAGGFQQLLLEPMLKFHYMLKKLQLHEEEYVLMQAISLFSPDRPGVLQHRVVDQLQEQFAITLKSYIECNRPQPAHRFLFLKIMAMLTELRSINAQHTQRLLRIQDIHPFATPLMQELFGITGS

CCCC(=O)OC
not listed: [20]
inactive: all other assays above

CC1(C)S[C@@H]2[C@H](NC(=O)[C@H](N)c3ccccc3)C(=O)N2[C@H]1C(=O)O
not listed: [11]
inactive: all other assays above

CC(C)CC(=O)O
not listed: [19]
inactive: all other assays above
